Bioassay records deposited in PubChem BioAssay by National Center for Advancing Translational Sciences (NCATS).
Only some compounds are listed: those with a hit (about 2.4% of all), similar ones and a draw of the others.
Peg3 imprint: inducers of genomic imprint erasure in mouse ES cells. mouse ES Peg3-LacZ reporter, beta-gal luminescence, 40 h. Potency, µM (titrated, usually from 60.7 µM), for inactives: at the top dose activity change, positive = activation, usual class: activators. 110,000 compounds, 0.02% hits. AID 1948
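Imprint erasure is scored as LacZ activity from the silenced maternal Peg3 allele in feeder-free female ES cells cultured 40 h with LIF. Luminescence is normalized to in-plate negative controls and fitted to the Hill equation.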
IkB signaling: inhibitors of IkB signaling in ABC-DLBCL cells. ABC-DLBCL IkBa-CBG/CBR dual luciferase ratio, 4 h; response scale: scaled: untreated 0%, proteasome inhibitor 100%. 110,000 compounds, 0.04% hits. Potency, µM (titrated, usually from 57.1 µM), for inactives: at the top dose IkBa stabilization activation; active means well fitted curve in the direction sought with a large enough effect in the signal ratio, not every such curve was filed as active; inconclusive means small, poorly fitted or top-dose-only effect, or a change in a side signal; the % refers to the signal ratio;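 further: the direction sought is a rising ratio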
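Curves were fitted separately to fusion (green), unfused (red) and ratio luminescence, then classed by r2, magnitude and activity. Cells: OCI-Ly3, 4 h compound plus doxycycline at 37C; 10 uM MG-132 defined full response.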
p53ts 39C tox: p53ts cell cytotoxicity, nonpermissive temperature | H1299-p53A138V viability at 39C, ATP luminescence, 24 h | Potency, µM (highest dose often 46.1 µM), inactives show top-dose activity change, negative = cell killing, most hits filed as cytotoxic | 130,000 compounds, 1.5% hits | AID 902; further: on the % scale 0 is the no-effect control and ±100 the full control effect; nearly all actives have a fitted effect of over 55% in size
Luciferase inh: inhibitors of firefly luciferase | purified firefly luciferase, luminescence, 8 min | Potency, µM (doses to about 57.1 µM), inactives show at the highest dose activity change, negative = inhibition, usual class: inhibitors | P08659 | 72,000 compounds, 2.2% hits; further: on the % scale 0 is the no-effect control and ±100 the full control effect; nearly all actives have a fitted effect of over 40% in size
Target sequence (P08659 whole entry, looked up): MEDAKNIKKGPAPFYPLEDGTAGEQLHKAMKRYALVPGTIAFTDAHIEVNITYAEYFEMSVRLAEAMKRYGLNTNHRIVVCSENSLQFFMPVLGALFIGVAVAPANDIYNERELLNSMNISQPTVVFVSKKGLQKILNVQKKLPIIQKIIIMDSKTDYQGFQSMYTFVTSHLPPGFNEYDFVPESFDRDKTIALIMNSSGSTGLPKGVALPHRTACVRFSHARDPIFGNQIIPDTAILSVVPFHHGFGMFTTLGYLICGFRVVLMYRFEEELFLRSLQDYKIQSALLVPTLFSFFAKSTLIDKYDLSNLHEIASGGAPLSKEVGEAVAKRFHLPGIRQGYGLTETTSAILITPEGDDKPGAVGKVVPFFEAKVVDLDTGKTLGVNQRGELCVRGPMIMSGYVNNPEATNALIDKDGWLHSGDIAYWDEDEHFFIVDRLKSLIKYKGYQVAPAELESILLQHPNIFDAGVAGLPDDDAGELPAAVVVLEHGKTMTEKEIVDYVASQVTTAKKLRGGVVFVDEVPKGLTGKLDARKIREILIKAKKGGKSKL
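Here, luciferase activity is measured as luminescence following an 8 min room-temperature reaction at 10 uM ATP, pH 7.2. Every library sample is titrated.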
p53ts 32C kill: kills p53ts cells at the permissive temperature. H1299-p53A138V at 32C, ATP luminescence viability, 24 h. Potency, µM (top dose mostly 46.1 µM), without a hit: top-dose activity change, negative = cytotoxicity, most hits filed as cytotoxic. 130,000 compounds, 0.93% hits;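 further: 0% = DMSO and -100% = full killing by reference compound; nearly all actives have a fitted effect of over 55% in size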
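Viability by ATPlite luminescence after 24 h compound treatment (up to 46 uM) at the permissive 32C. Cells are H1299 carrying p53 A138V. Scale runs from DMSO basal to 100 uM tamoxifen as full kill; AC50 from Hill fits.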
The depositor's hits bear a star; u = inconclusive; x = no result given; ! = not confirmed by another sample; [ ] = dose if it differs, or a comment. Unless noted, the call rests on the fitted dose curve; in most records, active means well fitted curve in the direction sought with a large enough effect; inconclusive means small, poorly fitted or top-dose-only effect, or another doubt; inactive means no such curve, though single readings can be large; an effect the other way counts as inactive or inconclusive. Potency means the concentration at half of the fitted maximal effect.

SMILES	Peg3 imprint	IkB signaling	p53ts 39C tox	Luciferase inh	p53ts 32C kill
Cc1ccc(Nc2nnc(SCC(=O)Nc3ncc(C(F)(F)F)cc3Cl)s2)cc1	x	x	17%	x	x
N=C(N)S/C=C\C(=O)O	-26%	0%	-10%	-4%	1%
Cc1ccc(NC(=O)C2CCCN(c3ncnc4onc(C)c34)C2)cc1Cl (stereo not given)	-10%[10.9 µM]	-4%	-18%	x	-1%
NC(=O)CSc1nc(N)c2c3c(sc2n1)CCCCC3	x	x	x	13µM*	x
CCC(C)NC(=O)Cn1c(=O)n(Cc2ccc(C(=O)NCc3ccccc3OC)cc2)c(=O)c2ccccc21 (stereo not given)	-9%[10.9 µM]	0%	1%	x	3%
Cc1ccc(CNC(=O)c2ccc(Cn3c(SCc4ccc(F)cc4)nc4cccnc43)cc2)o1	-16%[10.9 µM]	u	20µM*	x	u
CCOC(=O)c1cc(-c2ccccc2)n(CC(=O)Nc2cc(Cl)c(OC)cc2OC)c1C	-10%[10.9 µM]	1%	20µM*	x	0%
Cc1cccc(-c2nc(SCC(=O)NCC3CCCO3)c3c(=O)n(C)c(=O)n(C)c3n2)c1 (stereo not given)	12%[10.9 µM]	0%	-12%	x	7%
O=C1c2ccccc2C(=O)C1c1ccc2ccccc2n1	9%	u	2.5µM*	0.79µM*	u
O[C@@H](c1cc(-c2ccccc2)nc2c1ccc1ccccc12)[C@@H]1CCCCN1	x	1%[11.4 µM]	-8%[9.22 µM]	1%[11.4 µM]	6%[9.22 µM]
Cc1noc(C)c1C(=O)OCC(=O)c1c[nH]c2ccccc12	-21%	0%	-12%	16µM*	-14%
CC(C)Cn1c(/C=C/c2ccc(F)cc2)nc2ccccc21	-9%[10.9 µM]	u	10µM*	x	13µM*
Cc1cc2ccc(OC(=O)c3ccc(N=C(N)N)cc3)cc2oc1=O	-3%[10.9 µM]	2%[11.4 µM]	17%[9.22 µM]	2%[11.4 µM]	12%[9.22 µM]
c1ccc(-c2noc(-c3cccnc3)n2)nc1	-92%	3%	13µM*	u	13µM*
O=C(Nc1ccc2c(c1)OCCO2)c1ccc2nccnc2c1	-81%	u	4µM*	10µM*	u
Cc1cccn2c(=O)cc(CSc3nnc(NC(=O)COc4ccccc4)s3)nc12	-7%[10.9 µM]	-1%	-6%	x	-4%
Cc1cc(Cl)ccc1OCC(=O)N(Cc1sccc1C)C1CCS(=O)(=O)C1 (stereo not given)	-10%[10.9 µM]	5%	-6%	x	7%
COc1ccc(Nc2ccc3c(c2)=NC2(CCCCC2)[N+]=3[O-])cc1	-30%	u	6.3µM*	u	5µM*
CCOC(=O)CNc1ncnc2nc[nH]c12	-78%	u	u	10µM*	7.9µM*
CCCSc1ncc(Cl)c(C(=O)Nc2ccc(S(=O)(=O)N(C)c3ccccc3)cc2)n1	-12%[10.9 µM]	-2%	8%	x	0%
COc1ccc(-c2cc(=O)c3ccccc3s2)cc1	-69%	6%	25µM*	16µM*	13µM*
O=C(O)CCC/C=C\C[C@H]1[C@@H](/C=C\[C@@H](O)C2Cc3ccccc3C2)[C@H](F)C[C@H]1O	x	1%	x	6%	x
CCc1ccc(C(=O)/C=C/NCc2ccc(F)cc2)cc1	x	x	-6%	x	x
CNCCC=C1c2ccccc2CCc2ccccc21	-36%	0%[11.4 µM]	20µM*!	0%[25.5 µM]	20µM*!
COC(=O)CC[C@@H](C)[C@H]1CC[C@H]2[C@H]3CC[C@H]4C[C@@H]5CC[C@@]4(C)C3(O5)[C@@H](Br)[C@@H](Br)[C@@]12C	x	0%[11.4 µM]	17%[9.22 µM]	2%[11.4 µM]	10%[9.22 µM]
CC(C)CS(=O)(=O)c1oc(-c2ccc(F)cc2)nc1S(=O)(=O)c1ccccc1	-42%[10.9 µM]	u	2.5µM*	x	10µM*
COc1ccccc1C(=O)Nc1ccc2c(c1)nc(CCNC(C)=O)n2C	-13%	3%	13µM*	u	13µM*
CCOC(=O)c1ccc(NC(=O)c2nc(SC(C)C)ncc2Cl)cc1	-8%[10.9 µM]	u	-1%	x	-5%
COCn1c(-c2ccc(OC)cc2)nc2ccccc21	x	x	11µM*	x	7.9µM*
